“And” between values parts separate entries of the source, which are not always exact repeats. Equal values may be shown once. The source made the active and inactive calls.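 The calls were made as follows, unless noted: active = inhibition at or above 50% relative to wild type and mutant plate controls; inactive = inhibition below 50%.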
Tests used:
[1] = inhibitors of TNFa-induced NFkB p65 translocation, primary screen, imaging, HUVEC, MLSMR starter and 10KST1 sets (AID 438;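 active = inhibition above 20% together with a positive visual image hit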;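 also: compound added about 3h40 before a 20 min TNFalpha stimulation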;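 as to inhibition: signal is the nuclear over cytoplasmic p65 intensity ratio per well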); conditions: HUVEC TNFa-induced p65 nuclear translocation; cell count: measured here: nuclei count (cytotoxicity indicator), at 2.08 µM; inhibition: at 2 µM, stronger effect = higher value, 0% TNFa-plus-vehicle, 100% no-TNFa wells
[2] = reduction of polyQ htt aggregates in cells – imaging, exon1htt(103Q)mCFP cells, high-content imaging, primary screen (AID 483;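 active = visual image review flags a hit and inhibition of aggregation exceeds 20%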;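 also: compound exposure lasted 3 days before fixation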;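 as to nuclei count: percent of the per-plate median nuclei count of sample wells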); conditions: exon1htt(103Q)mCFP cell line, aggregate imaging, at 2 µM; inhibition of aggregation: stronger effect = higher value; nuclei count: measured here: cell count, toxicity
[3] = endothelial E-selectin expression blockers – imaging, HUVEC, immunofluorescence, MLSMR starter and 10KST1 sets, primary screen (AID 487;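 active = visually confirmed hit in the image check and inhibition above 20%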;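 as to inhibition: signal is fraction of cell area covered by stained E-selectin grains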;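 as to nuclei count: 100% = median nuclei count of all wells on the same plate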); conditions: HUVEC TNFalpha-induced E-selectin immunofluorescence imaging, at 2 µM; inhibition: stronger effect = higher value; nuclei count: measured here: cell number, toxicity
[4] = Primary imaging screen for DUSP6 inhibitors that restore phospho-Erk in transfected HeLa cells, chemical complementation (AID 609;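 active = compounds giving at least 50% inhibition in the cell-based MKP-3 phosphatase rescue imaging test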;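 as to inhibition: phospho-Erk level distribution per well compared with pooled transfected vehicle control wells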); conditions: HeLa MKP-3 transfected, phospho-Erk imaging KS statistic, at 10 µM, cells stimulated with TPA for 15 min
[5] = biological target: Dual specificity protein phosphatase 6 (Homo sapiens) (UniProt Q16828); assay: as above; conditions: HeLa MKP-3 transfected, phospho-Erk imaging KS statistic; at 10 µM; stronger effect = higher value; cells stimulated with TPA for 15 min
Dual specificity protein phosphatase 6 (Homo sapiens), sequence (Q16828 whole entry, looked up): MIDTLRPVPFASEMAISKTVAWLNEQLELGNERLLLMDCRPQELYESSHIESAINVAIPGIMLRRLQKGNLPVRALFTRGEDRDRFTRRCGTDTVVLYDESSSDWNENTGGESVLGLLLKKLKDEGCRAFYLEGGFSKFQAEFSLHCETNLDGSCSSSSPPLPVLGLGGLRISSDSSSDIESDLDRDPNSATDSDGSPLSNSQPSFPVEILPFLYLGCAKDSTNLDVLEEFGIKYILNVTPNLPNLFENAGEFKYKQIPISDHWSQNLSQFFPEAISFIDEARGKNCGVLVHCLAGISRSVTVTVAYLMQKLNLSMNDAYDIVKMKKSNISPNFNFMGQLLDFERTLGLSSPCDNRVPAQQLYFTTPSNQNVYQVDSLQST

[6] = biological target: Voltage-gated potassium channel subunit beta-2 (Rattus norvegicus) (UniProt P62483); assay: inhibitors of rat Kvbeta2 reductase activity – biochemical, NADPH fluorescence, primary screen (AID 622;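 active = fluorescence slope higher than the sample average by over 3 SD, cut at about -0.22 in these data, passing the limit was not always enough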;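 also: slope of raw intensity against log time taken from 70 to 1610 s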); conditions: recombinant KvBeta, 4-cyanobenzaldehyde reduction, at 10 µM, stronger effect = higher value
Voltage-gated potassium channel subunit beta-2 (Rattus norvegicus), sequence (P62483 whole entry, looked up): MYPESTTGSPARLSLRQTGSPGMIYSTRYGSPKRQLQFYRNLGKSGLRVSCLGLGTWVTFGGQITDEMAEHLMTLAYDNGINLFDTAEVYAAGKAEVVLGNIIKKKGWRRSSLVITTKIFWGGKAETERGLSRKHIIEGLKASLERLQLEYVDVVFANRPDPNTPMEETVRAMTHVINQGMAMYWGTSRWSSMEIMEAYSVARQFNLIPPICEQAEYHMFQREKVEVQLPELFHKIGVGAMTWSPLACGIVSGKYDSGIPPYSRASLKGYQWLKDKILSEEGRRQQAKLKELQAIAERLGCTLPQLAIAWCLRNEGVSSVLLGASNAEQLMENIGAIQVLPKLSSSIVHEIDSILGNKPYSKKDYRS

[7] = biological target: Voltage-gated potassium channel subunit beta-2 (Rattus norvegicus) (UniProt P62483); assay: enhancers of rat Kvbeta2 NADPH turnover – biochemical, NADPH fluorescence, primary screen (AID 623;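 active = NADPH fluorescence slope more negative than the mean of all samples by about 3 SD, 99.7% confidence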;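 also: fluorescence intensity change per second fitted from 20 to 320 s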); conditions: Recombinant KvBeta, NADPH fluorescence decrease slope, 10 min; at 10 µM; stronger effect = lower value
[8] = biological target: Alpha-2C adrenergic receptor (Homo sapiens) (UniProt P18825); assay: compounds altering alpha2C-coupled GIRK flux – cell-based, HEK293 alpha2C/GIRK1/2, thallium flux, primary screen (AID 624;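 active = fluorescence slope after compound addition differing from the mean of all screened samples at 99.7% confidence, in either direction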;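 also: slope of fluorescence ratio to pre-addition baseline per second over 15 to 24 s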); conditions: thallium flux BTC fluorescence, at 10 µM, actives lie on both sides
Alpha-2C adrenergic receptor (Homo sapiens), sequence (P18825 whole entry, looked up): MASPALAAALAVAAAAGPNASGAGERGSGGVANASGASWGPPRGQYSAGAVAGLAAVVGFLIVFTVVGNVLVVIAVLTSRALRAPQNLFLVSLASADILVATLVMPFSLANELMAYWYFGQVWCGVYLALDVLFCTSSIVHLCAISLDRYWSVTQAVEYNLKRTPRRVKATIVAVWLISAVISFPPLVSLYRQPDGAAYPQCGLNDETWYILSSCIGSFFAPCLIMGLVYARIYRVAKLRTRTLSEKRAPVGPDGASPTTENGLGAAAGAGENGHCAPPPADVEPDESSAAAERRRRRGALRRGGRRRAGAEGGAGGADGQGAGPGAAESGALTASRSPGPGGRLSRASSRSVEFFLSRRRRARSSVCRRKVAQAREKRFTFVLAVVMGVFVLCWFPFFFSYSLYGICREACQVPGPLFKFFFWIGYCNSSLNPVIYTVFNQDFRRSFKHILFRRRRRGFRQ

[9] = inhibitors of larval lipid processing in zebrafish, primary screen, whole organism, PED6 fluorescence, gall bladder and intestine (AID 686;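 active = a full or partial loss of lipid-probe fluorescence in the fish gall bladder, intestine or both, judged by eye; inactive = no fluorescence loss, or compound toxic to the fish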;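 also: larvae 5 to 7 days old with five fish per well; signal comes from phospholipase A2 cleavage of quenched PED6 carried via bile; overnight exposure to compound and PED6 before scoring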); conditions: Zebrafish larvae PED6 lipid processing, fluorescence scoring; screened at 20 µM (by protocol)
[10] = loss of swimming-algae plug formation – whole organism, Chlamydomonas reinhardtii, WT vs cilia-less mutant, absorbance, 96-well, primary screen (AID 463189); conditions: Chlamydomonas reinhardtii gravitaxis, OD600 absorbance, 2 days; at 10 µM; stronger effect = higher value;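 also: 0% = wild type cc124 cells in DMSO and 100% = ciliumless bld1 mutant cells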
[11] = blockers of RIG-like receptor reporter activation – cell-based, Sendai virus stimulus, luciferase, 10K MLSCN set, TLR/RLR signaling modifier project, primary screen (AID 602276;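 active = inhibition at or above 50% at 10 µM; inactive = inhibition below 50%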;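 also: firefly luciferase from ISG56 promoter only with Renilla not read in this screen; 0% = Sendai virus plus DMSO and 100% = medium plus DMSO without virus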); conditions: HEK293 RL24 IRF3 luciferase reporter, at 10 µM, stronger effect = higher value
[12] = TLR3 IRF3 reporter activation blockers – cell-based, poly I:C stimulus, luciferase, 10K MLSCN set, primary screen (AID 602277;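 active = inhibition of the reporter signal at or above 50%; inactive = inhibition below 50%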); conditions: HEK293-TLR3 RL24 IRF3 luciferase reporter, at 10 µM, stronger effect = higher value
[13] = measured here: cell density z-score
[14] = measured here: nuclear c-Myc green intensity z-score
[15] = measured here: nuclear pErk red intensity z-score, stronger effect = higher value

Row | Structure (SMILES) | cell count [1] | inhibition [1] | inhibition of aggregation [2] | nuclei count [2] [%] | inhibition [3] | nuclei count [3] [%] | z-score [4, 13] | z-score [4, 14] | z-score [4, 15] | inhibition [5] | fluorescence slope [6] | NADPH fluorescence slope [7] | slope [8] | outcome [9] | inhibition [10] | inhibition [11] | inhibition [12]
1 | N#CC(C(=O)Nc1ccc(Cl)c(Cl)c1)=C1Nc2ccccc2N1 | 445 | -0.2% (inactive) | 13.2% (inactive) | 98.9 | -124% (inactive) | 136 | 0.726 | 1.14 | 0.693 | -1.75% (inactive) | -0.351 (inactive) | -8.3e-07 (inactive) | 0.00591 (inactive) | inactive | -6.51% (inactive) | 12.6% (inactive) | 15.9% (inactive)
2 | Cc1cc(-c2ccccc2)nnc1NCCN1CCOCC1 | 674 | 5.8% (inactive) | -29.4% (inactive) | 99.9 | -64.4% (inactive) | 119 | 0.561 | 0.88 | 0.22 | 25.7% (inactive) | -0.472 (inactive) | -2e-05 (inactive) | 0.00515 (inactive) | inactive | 15.7% (inactive) | 13.3% (inactive) | 33.7% (inactive)
3 | CCC(CC)C1C(C#N)=C(N)Oc2n[nH]c(C)c21 (configuration not stated) | 565 | -2.9% (inactive) | -28.3% (inactive) | 102 | -21.1% (inactive) | 112 | -1.42 | -0.486 | 0.51 | 5.57% (inactive) | -0.492 (inactive) | -0.000106 (inactive) | 0.00492 (inactive) | inactive | -5.48% (inactive) | 41.8% (inactive) | 50% (inactive)
4 | CN(C)c1nc(N(C)C)nc(N(C)C)n1 | 680 | -4.1% (inactive) | 1.6% (inactive) | 109 | -118% (inactive) | 129 | 1.31 | -0.357 | -1.49 | 11.3% (inactive) | -0.459 (inactive) | 2.8e-05 (inactive) | 0.0048 (inactive) | inactive | 4.91% (inactive) and -7.01% (inactive) | 14.2% (inactive) | 32.5% (inactive)
5 | S=C(N=Nc1ccccc1)NNc1ccccc1 | 456 | -24.6% (inactive) | 15.4% (inactive) | 97.4 | -51.9% (inactive) | 122 | 0.583 | -0.233 | 0.888 | -2.46% (inactive) | -0.552 (inactive) | -4.2e-05 (inactive) | 0.0111 (inactive) | inactive | 12.8% (inactive) | -11.4% (inactive) | -44.3% (inactive)
6 | COc1ccc(OC)c(C2=Nn3c(nnc3C3CCCCC3)SC2)c1 | 580 | -3.9% (inactive) | 18.9% (inactive) | 77.4 | -38.3% (inactive) | 118 | -0.0238 | 2.3 | -0.394 | 2.92% (inactive) | -0.431 (inactive) | -0.000148 (inactive) | 0.00512 (inactive) | inactive | 25.7% (inactive) | 5.58% (inactive) | 19.6% (inactive)
7 | COC(=O)CN(c1nc(C)c(Cl)c(OC)n1)S(=O)(=O)c1ccc(C)cc1 | 706 | -4.1% (inactive) | 2.4% (inactive) | 98.1 | -48.3% (inactive) | 148 | -0.882 | 0.458 | 1.21 | -11% (inactive) | -0.373 (inactive) | -4.1e-05 (inactive) | 0.00465 (inactive) | inactive | 5.7% (inactive) | 13.8% (inactive) | 18.7% (inactive)
8 | CCc1cc2c(=O)c(-c3cscn3)coc2cc1O | 406 | -6.1% (inactive) | -9.9% (inactive) | 59.7 | -99% (inactive) | 103 | -2.75 | 2.51 | -1.53 | 1.98% (inactive) | -0.528 (inactive) | 4e-05 (inactive) | 0.00552 (inactive) | inactive | -8.67% (inactive) | 20.6% (inactive) | 26.3% (inactive)
9 | CC1(C)Cc2c(sc3c2C2=NCCN2C=N3)CS1 | 632 | -2.6% (inactive) | -1.3% (inactive) | 109 | -26.4% (inactive) | 138 | 1.38 | 0.227 | -1.08 | 11.3% (inactive) | -0.487 (inactive) | -0.000119 (inactive) | 0.00445 (inactive) | inactive | -8.31% (inactive) | 0.61% (inactive) | 4.84% (inactive)
10 | CN1CCc2c(sc3c2c(=O)n(-c2ccccc2)c2nnc(SCc4ccccc4)n32)C1 | 562 | -16.1% (inactive) | 8.3% (inactive) | 116 | -95.1% (inactive) | 142 | 0.865 | -2.08 | -0.239 | 3.66% (inactive) | -0.563 (inactive) | -1.4e-05 (inactive) | 0.00449 (inactive) | inactive | 5.3% (inactive) | -12.4% (inactive) | 98.5% (active)
11 | O=C(OCC#CCSc1nnc(-c2ccccc2)o1)c1cccs1 | 281 | -2.4% (inactive) | 8.9% (inactive) | 95.4 | -178% (inactive) | 132 | -0.348 | 0.84 | 0.574 | 3.66% (inactive) | -0.396 (inactive) | -4e-05 (inactive) | 0.00513 (inactive) | inactive | -3.45% (inactive) | -0.522% (inactive) | 1.31% (inactive)
